Measured potencies and affinities stand elsewhere. Activity calls are given as the source filed them. Cut-off not given; nearly all actives show IC50 up to about 0.98 µM.
Target: Calcium-dependent protein kinase 1 (Plasmodium falciparum (isolate 3D7)) (UniProt P62344)
Assay: PfCDPK1 kinase inhibitors, biochemical, TCAMS library (AID 1159585);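 further: inhibitors leave more ATP so luminescence rises with inhibition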
Conditions: recombinant PfCDPK1, Kinase-Glo ATP depletion luminescence

Calcium-dependent protein kinase 1 (Plasmodium falciparum (isolate 3D7)), sequence (P62344 whole entry, looked up): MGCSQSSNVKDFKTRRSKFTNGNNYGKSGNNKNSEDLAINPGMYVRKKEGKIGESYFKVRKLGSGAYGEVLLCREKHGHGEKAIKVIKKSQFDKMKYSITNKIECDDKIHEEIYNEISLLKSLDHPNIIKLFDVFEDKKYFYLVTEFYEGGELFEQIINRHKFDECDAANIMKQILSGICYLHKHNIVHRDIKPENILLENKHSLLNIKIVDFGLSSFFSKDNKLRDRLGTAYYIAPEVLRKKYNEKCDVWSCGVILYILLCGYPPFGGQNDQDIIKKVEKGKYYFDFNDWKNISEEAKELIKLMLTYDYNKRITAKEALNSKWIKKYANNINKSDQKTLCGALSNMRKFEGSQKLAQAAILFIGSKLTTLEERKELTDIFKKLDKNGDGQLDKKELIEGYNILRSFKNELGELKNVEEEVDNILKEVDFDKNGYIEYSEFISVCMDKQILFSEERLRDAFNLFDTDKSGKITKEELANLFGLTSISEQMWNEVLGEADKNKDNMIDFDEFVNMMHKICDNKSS

Structure (SMILES) | outcome
Nc1nc(N)c2c(ccn2Cc2cc3c(cc2Cl)OCO3)n1 | inactive
O=C(Nc1ccc(S(=O)(=O)NCCCN2CCOCC2)cc1)c1cc(-c2ccccc2)n[nH]1 | inactive
Cn1nc(-c2cccc(CN[C@@H]3CCc4ccc(O)cc43)c2)c2cnc(NCCCN3CCCC3)nc21 | inactive
CCOc1ccc2c(NN=Cc3c4ccccc4cc4ccccc34)cc(C)nc2c1 | inactive
Cc1[nH]c(C)c([N+](=O)[O-])c(=O)c1-c1ccc(Oc2ccccc2)cc1 | inactive
O=C(Cc1cnc[nH]1)Nc1cccc(-c2ccc(-c3nc4ccc(C(F)(F)F)cc4[nH]3)cc2)c1 | inactive
O=C(CCc1cnc[nH]1)Nc1cccc(-c2cccc(-c3nc4ccc(C(F)(F)F)cc4[nH]3)c2)c1 | inactive
Cc1[nH]c(C)c(-c2cccc(-c3ccc(OC(F)(F)F)cc3)c2)c(=O)c1Br | inactive
FC(F)(F)c1cccc2c(NN=Cc3ccccc3)ccnc12 | inactive
Cc1ccc(-n2c(=O)c3c(n4c(SC(C)C)nnc24)-c2ccccc2CC32CCCCC2)cc1 | inactive
Cc1cccc(-c2nc3[nH]c(=O)cc(NC(=O)C(C)C)n3n2)c1 | inactive
Cc1noc(-c2ccc(N3CCC(C(=O)N4CCN(C(C)C)CC4)CC3)cc2)n1 | inactive
Cc1ccc(NC(=S)N2CCCN(CCCCCNC(=O)/C=C/c3ccc(Cl)c(Cl)c3)CC2)cc1Cl | inactive
Cc1cc(NC(=O)c2cccs2)ccc1OC1CCN(Cc2ccc(C#N)cc2)CC1 | inactive
CN(CCCNC(=S)NC12CC3CC(CC(C3)C1)C2)CCCNc1ccnc2cc(Cl)ccc12 | inactive
Cc1cc(C(=O)Nc2ccc3c(c2)CCN3C2CCN(Cc3cccc4cc[nH]c34)C2)no1 (stereo not given) | inactive
CC(C)CCNCc1ccc(OCc2cccc(C(=O)Nc3ccccc3)c2)c(I)c1 | inactive
Cc1nc2nc(N)nc(N)c2c(C)c1Cc1c(Cl)cccc1Cl | inactive
CC(=O)Nc1ccc(C(=O)Nc2cccc(-c3ccc(-c4nc5ccc(C(F)(F)F)cc5[nH]4)cc3)c2)cn1 | inactive
CC1(C)N=C(N)N=C(N)N1OCc1cc2ccccc2cc1CON1C(N)=NC(N)=NC1(C)C | inactive

Structure (SMILES) | outcome
Cc1cccc(CNc2nc(C)cc(NCCC(=O)NCCOc3ccccc3)n2)c1 | inactive
COc1cc2nc(SCCCC#N)n(C3CCCCCC3)c(=N)c2cc1OC | inactive
COc1ccc(-c2cccc(NC(=O)c3cccc(C#N)c3)c2)cc1CN(C)CCO | inactive
N#Cc1cccc(CNC(=O)c2cccc(Nc3ccnc4ccc(F)cc34)c2)c1 | inactive
O=C(c1cc2c(s1)-c1cccc(Cl)c1SC2)N1CCN(c2ccncc2)CC1 | inactive
O=C(Nc1ccc(C(=O)OCC2CCCCC2)cc1)N[C@@H](Cc1ccc(O)cc1)C(=O)NC1CCN(Cc2ccc(O)cc2)C1 (stereo not given in full) | inactive
CCCC/C=C(\Cl)c1ccc(O)c2c1C[C@H]1C[C@H]3[C@H](N(C)C)C(=O)C(C(N)=O)=C(O)[C@@]3(O)C(=O)C1=C2O | inactive
CCC[C@@H]([C@@H](CC(C)C)C(=O)N[C@@H](CCCNc1nccc(C(F)(F)F)n1)C(=O)Nc1nccs1)N(O)C=O | inactive
CCc1cc(NC2CCN(C)CC2)nc(Nc2cccc(OC)c2)n1 | inactive
COCCNCc1cccc(-c2ccc3c(Nc4ccc(F)cc4Cl)ccnc3c2)c1 | inactive
O=C(/C=C/c1ccc(Cl)c(Cl)c1)NCCCCCN1CCC(c2c[nH]c3ccccc23)CC1 | inactive
O=C(C=Cc1ccc(Cl)c(Cl)c1)NCCCCCN1CCCC(CCCNC(=O)c2cccs2)C1 (stereo not given) | inactive
CO/C(=C\C=C\c1cc2cc(Cl)c(Cl)cc2[nH]1)C(=O)NCCCN1CCN(c2cccc(OC)c2)CC1 | inactive
CCOC(=O)NCC(=O)Nc1cccc(-c2cccc(-c3nc4c(C)cccc4[nH]3)c2)c1 | inactive
CCN(CCCN1CCCCC1)c1cc(C)nc(Nc2ccc(C)cc2C)n1 | inactive
COc1ccc2nccc([C@@H](O)CN3CCC(NCCNc4ccccn4)CC3)c2c1 | inactive
CN1CCN(c2ccc(Cl)cc2NC(=O)C2COc3ccccc3O2)CC1 (stereo not given) | inactive
COc1ccc(Nc2nccc(NCCNC(=O)Nc3ccccc3F)n2)cc1 | inactive
Cc1noc(C)c1C(=O)N1CCc2cc3nccc(N4CCN5CCC[C@H]5C4)c3cc21 | inactive
O=C(N1CCN(c2ccc(C(F)(F)F)cc2[N+](=O)[O-])CC1)C(Cl)(Cl)Cl | inactive

— PubChem BioAssay
